The values below come from PMC5540273 (PLoS ONE, 2017).

One experiment relates to T1, JNK1.
T1 construct: gene MAPK8

The subject of another experiment is T2, JNK2.
T2 construct: gene MAPK9

Another experiment relates to T3, JNK3.
T3 construct: gene MAPK10

Experiment [1] concerns JAK2(JH1domain-catalytic).
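Note: kd values determined as follow-up on hits from a single-replicate KINOMEscan panel screen.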

Consider `CCC(=O)c1c(-c2ccccc2)c2cc(Cl)ccc2c(=O)n1Cc1cc(C(=O)NC2CC2)n(C)n1`, for which the Kd in the experiment on JNK1 was determined as 20 nM; in the experiment with JNK2, 10 nM; in the experiment on JNK3 it was 3.8 nM. With `CN(C)c1cc(-c2ccc3c(N)n[nH]c3c2)nc(N)n1` [GSK2219329], the Kd in the experiment with KIT-autoinhibited was above 10000 nM. `COc1cc(Nc2nccc(N3CCC(NC(=O)C(C)c4ccc(Cl)cc4)C3)n2)cc(OC)c1OC` (stereo not drawn) [GSK1379757] returned a Kd in experiment [1] of 140 nM. The same measure, in the same setting: for `COc1cc(Nc2nccc(N3CCC(NC(=O)C4COc5ccccc5O4)C3)n2)cc(OC)c1OC` (stereo not drawn) [GSK1379761] the value was 47 nM. With `COC(=O)c1c(-c2ccccc2)c2cc(Br)ccc2c(=O)n1Cc1ccc(S(C)(=O)=O)cc1`, the Kd was found to be 480 nM in the experiment on JNK1, 350 nM in the experiment on JNK2 and 73 nM in the experiment on JNK3. The molecule `CCc1nc(-c2cccc(C)c2)c(-c2ccncc2)s1` registered a dissociation constant (Kd) in the experiment with JNK3 of 81 nM. In the case of `Nc1n[nH]c2ncc(-c3ccccc3)cc12` [SB-517081], binding in the experiment on KIT was characterised by a dissociation constant (Kd) of 92 nM. Regarding `CCC(=O)c1c(-c2ccccc2)c2cc(Cl)ccc2c(=O)n1Cc1ccc(C(=O)O)cc1`, the Kd in the experiment with JNK1 came to 66 nM; with JNK2, 77 nM; in the experiment on JNK3, 12 nM. `CCCNC(=O)Nc1ccc(Oc2ncnc3ccn(C)c23)cc1` showed a Kd in the experiment on KIT of 67 nM. With `O=c1cc(N2CCOCC2)nc2n(Cc3ccc(F)c(Cl)c3)ccn12` [GSK2297099], in experiment [1], the Kd is above 10000 nM. As to `CCC(=O)c1c(-c2ccccc2)c2cc(Cl)ccc2c(=O)n1Cc1cc(S(C)(=O)=O)n(CCC(C)(C)O)n1`, the Kd in the experiment on JNK1 was 19 nM; in the experiment on JNK2, 15 nM; in the experiment with JNK3 it was 4.6 nM. Molecule `Fc1cccc(CSc2nnc(-c3ccc4c(c3)CCO4)o2)c1` had a Kd in the experiment with IRAK4 above 10000 nM. For the molecule `CCC(=O)c1c(-c2ccccc2)c2cc(Cl)ccc2c(=O)n1Cc1cc(S(C)(=O)=O)n(CC(F)F)n1`, the dissociation constant (Kd) in the experiment with JNK1 was 37 nM; with JNK2 it was 33 nM; with JNK3, 9.2 nM. For `COc1ccc(Nc2nccc(N3CCC(NS(=O)(=O)c4ccc(NC(C)=O)cc4)C3)n2)cc1` (stereo not drawn) [GSK1379729], the Kd in experiment [1] was determined as 38 nM.

By Kd is commonly meant the free concentration of one partner at which half of the binding sites on the other are occupied at equilibrium, for simple one-to-one binding.
